The target of test [1] is Transcription factor E2F1 (Homo sapiens) (UniProt Q01094). As to the kind of experiment: ATG_E2F_CIS: Attagene CIS-FACTORIAL HepG2 Assay for human E2F Transcription Factor 1 (AID 2282935). To be noted: HepG2 Attagene cis-reporter, E2F reporter RNA transcripts; actives raise or lower the signal. Summed up: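 Fluorescent RT-PCR products, digested with HpaI for 2 h at 37 C, are separated by capillary electrophoresis. Source RNA comes from transfected HepG2 cultures treated for 24 h.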
Transcription factor E2F1 (Homo sapiens), sequence (Q01094 whole entry, looked up): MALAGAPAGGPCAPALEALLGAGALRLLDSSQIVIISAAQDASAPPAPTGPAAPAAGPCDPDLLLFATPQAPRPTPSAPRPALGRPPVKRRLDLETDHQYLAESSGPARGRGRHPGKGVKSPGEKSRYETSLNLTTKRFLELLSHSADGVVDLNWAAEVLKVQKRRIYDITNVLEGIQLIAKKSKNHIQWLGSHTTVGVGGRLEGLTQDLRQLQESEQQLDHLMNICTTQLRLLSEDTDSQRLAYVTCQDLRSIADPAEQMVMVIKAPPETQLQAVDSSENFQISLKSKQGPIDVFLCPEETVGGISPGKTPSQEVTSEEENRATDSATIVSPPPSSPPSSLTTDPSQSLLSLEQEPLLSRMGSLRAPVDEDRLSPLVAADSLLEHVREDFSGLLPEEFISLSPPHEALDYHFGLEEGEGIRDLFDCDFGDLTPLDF

Test [2] is described as follows: ATG_E_Box_CIS: Attagene CIS-FACTORIAL HepG2 Assay for human Enhancer Box (E-box) (AID 2282936). To be noted: HepG2 E-box cis-reporter transcription, actives raise or lower the signal. Summed up:
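Fluorescent reporter fragments separated by capillary electrophoresis gave the signal; mRNA came from HepG2 cells transfected with cis-element reporters and treated 24 h. Curves fitted bidirectionally relative to DMSO controls.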

Test [3] is described as follows: ATG_M_61_CIS: Attagene CIS-FACTORIAL HepG2 Assay for M61 Transcription Factor (Internal Marker) (AID 2282937). To be noted: HepG2 Attagene CIS-FACTORIAL M61 internal marker reporter; actives raise or lower the signal. The method, boiled down: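 Readout: fluorescent reporter mRNA fragments resolved by capillary electrophoresis after RT-PCR. Transiently transfected human HepG2 cells carried MRTU constructs reporting endogenous TF activity; 24 h chemical exposure; gain or loss of signal fitted relative to DMSO.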

Test [4] in a line: ATG_EGR_CIS: Attagene CIS-FACTORIAL HepG2 Assay for human Early Growth Response 1 (EGR1) (AID 2282938). The following applies: HepG2 Attagene CIS-FACTORIAL EGR reporter mRNA; actives raise or lower the signal. The method, boiled down: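 Read-out: fluorescent reporter-mRNA fragments resolved by capillary electrophoresis after RT-PCR, 24 h post-dose in transiently transfected HepG2. Endogenous transcription-factor activity reported via cis-element-regulated reporter units; gain or loss fitted relative to DMSO.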

Test [5] in a line: ATG_M_19_CIS: Attagene CIS-FACTORIAL HepG2 Assay for M19 Transcription Factor (Internal Marker) (AID 2282939). To be noted: HepG2 Attagene CIS-FACTORIAL M19 internal marker reporter; actives raise or lower the signal. Summed up: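 Internal marker readout, fitted in both directions against DMSO, from HepG2 cells carrying transfected cis-element reporter constructs; RT-PCR and capillary electrophoresis of reporter mRNA after 24 h exposure.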

Test [6] is described as follows: ATG_ERE_CIS: Attagene CIS-FACTORIAL HepG2 Assay for Estrogen Response Element (ERE) (AID 2282940). The following applies: HepG2 ERE cis-reporter, Attagene RNA transcript; actives raise or lower the signal. The method, boiled down: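 After 24 h compound treatment, RNA from transfected HepG2 cells was reverse-transcribed, reporter cDNA PCR-amplified, FAM-labelled, HpaI-cut and resolved by capillary electrophoresis. ERE-driven cis reporter transcripts reflect endogenous factors; gain or loss scored against DMSO.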

A short description of test [7]: ATG_Ets_CIS: Attagene CIS-FACTORIAL HepG2 Assay for human Erythroblast Transformation Specific (ETS) (AID 2282941). To be noted: HepG2 ETS cis-reporter transcription, actives raise or lower the signal. The method, boiled down: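 Bidirectional fit versus DMSO of reporter mRNA signal, detected by RT-PCR and capillary electrophoresis in HepG2 cells transiently transfected with cis-element reporters and dosed 24 h.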

For test [8], the target named is Hepatocyte nuclear factor 3-beta (Homo sapiens) (UniProt Q9Y261). As to the kind of experiment: ATG_FoxA2_CIS: Attagene CIS-FACTORIAL HepG2 Assay for human Forkhead box A2 (FOXA2) (AID 2282942). The following applies: HepG2 cis-reporter transcription factor activity, 24 h; actives raise or lower the signal. Summed up: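 Readout: fluorescent reporter transcripts resolved by capillary electrophoresis after RT-PCR. Transiently transfected HepG2, 24 h compound exposure, endogenous TF activity at cis promoter elements. Gain or loss of signal fitted relative to DMSO.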
Hepatocyte nuclear factor 3-beta (Homo sapiens), sequence (Q9Y261 whole entry, looked up): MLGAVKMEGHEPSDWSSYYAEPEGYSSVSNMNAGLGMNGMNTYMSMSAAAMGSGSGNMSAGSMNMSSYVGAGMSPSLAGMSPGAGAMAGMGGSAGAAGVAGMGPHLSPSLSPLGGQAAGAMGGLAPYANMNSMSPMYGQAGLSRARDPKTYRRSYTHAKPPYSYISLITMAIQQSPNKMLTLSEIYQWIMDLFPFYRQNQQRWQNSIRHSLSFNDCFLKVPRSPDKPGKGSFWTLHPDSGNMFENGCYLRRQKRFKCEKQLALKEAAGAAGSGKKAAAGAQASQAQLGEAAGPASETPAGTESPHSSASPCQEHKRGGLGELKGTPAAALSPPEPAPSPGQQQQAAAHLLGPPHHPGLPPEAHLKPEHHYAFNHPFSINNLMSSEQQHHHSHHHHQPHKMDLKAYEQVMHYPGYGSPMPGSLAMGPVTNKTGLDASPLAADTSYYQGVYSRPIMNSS

Test [9] can be described thus: ATG_FoxO_CIS: Attagene CIS-FACTORIAL HepG2 Assay for human Forkhead box O (FoxO) (AID 2282943). The following applies: HepG2 Attagene cis-reporter, FoxO element, mRNA; actives raise or lower the signal. Summed up:
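HepG2, transient MRTU transfection (cis element, endogenous TFs). Dose 24 h. TriZol RNA → oligo(dT) RT → PCR → 6-FAM primer extension → HpaI cut → CE. Gain/loss vs DMSO.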

A short description of test [10]: ATG_GLI_CIS: Attagene CIS-FACTORIAL HepG2 Assay for human Zinc Finger Protein GLI1 (AID 2282945). The following applies: HepG2, Attagene cis-factorial reporter mRNA, GLI element; actives raise or lower the signal. The method, boiled down:
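Bidirectional curve fits relative to DMSO, using reporter mRNA levels from RT-PCR plus capillary electrophoresis. Cells were HepG2 transiently carrying cis-regulated reporter constructs, harvested 24 h after dosing.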

The target of test [11] is Bile acid receptor (Homo sapiens) (UniProt Q96RI1). As to the kind of experiment: ATG_IR1_CIS: Attagene CIS-FACTORIAL HepG2 Assay for human Nuclear Receptor Subfamily 1 Group H Member 4 (NR1H4), IR1 submotif (AID 2282946). To be noted: IR1 reporter transcription, actives raise or lower the signal. The method, boiled down: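 HepG2 cells transiently transfected with multiplexed cis-element reporter units read endogenous transcription factor activity. After 24 h compound exposure, reporter mRNA was quantified by RT-PCR, fluorescent labelling, HpaI digestion and capillary electrophoresis; bidirectional fitting versus DMSO baseline.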
Bile acid receptor (Homo sapiens), sequence (Q96RI1 whole entry, looked up): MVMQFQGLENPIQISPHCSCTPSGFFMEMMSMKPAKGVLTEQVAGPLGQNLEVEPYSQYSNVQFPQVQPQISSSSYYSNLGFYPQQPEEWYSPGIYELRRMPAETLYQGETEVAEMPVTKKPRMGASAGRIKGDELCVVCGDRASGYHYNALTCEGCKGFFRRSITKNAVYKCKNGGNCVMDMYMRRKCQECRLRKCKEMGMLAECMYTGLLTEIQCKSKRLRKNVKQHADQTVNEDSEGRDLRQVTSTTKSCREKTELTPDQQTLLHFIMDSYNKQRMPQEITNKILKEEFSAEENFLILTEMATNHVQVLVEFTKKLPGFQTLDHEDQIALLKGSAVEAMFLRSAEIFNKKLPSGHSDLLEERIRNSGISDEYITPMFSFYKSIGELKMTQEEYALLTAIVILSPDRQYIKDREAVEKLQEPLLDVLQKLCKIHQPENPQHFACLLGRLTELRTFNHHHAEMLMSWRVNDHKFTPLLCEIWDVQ

Test [12] in a line: ATG_ISRE_CIS: Attagene CIS-FACTORIAL HepG2 Assay for human Interferon Regulatory Factor 1 (IRF1) binding to an Interferon-Stimulated Response Element (ISRE) (AID 2282948). The following applies: HepG2 ISRE cis-reporter (Attagene), mRNA transcription readout; actives raise or lower the signal. Summed up:
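Uses HepG2 liver cells transfected with cis-regulated reporters and measures mRNA 24 h post-dosing through RT-PCR, primer-extension labelling and capillary electrophoresis, with DMSO as negative control.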

Test [13] can be described thus: ATG_M_32_CIS: Attagene CIS-FACTORIAL HepG2 Assay for M32 Transcription Factor (Internal Marker) (AID 2282949).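 Note: background control marker of the multiplexed CIS panel rather than a real target.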 The following applies: HepG2 Attagene cis-factorial M32 reporter, mRNA; actives raise or lower the signal. Summed up: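 Using DMSO as baseline, bidirectional curve fits were applied to reporter mRNA signals. These came from transiently transfected HepG2 cells exposed for 24 h, with RNA analysed by RT-PCR, FAM primer extension, HpaI digestion and CE.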

Test [14] can be described thus: ATG_M_06_CIS: Attagene CIS-FACTORIAL HepG2 Assay for M06 Transcription Factor (Internal Marker) (AID 2282950). To be noted: HepG2 Attagene CIS-FACTORIAL M06 internal marker reporter; actives raise or lower the signal. Summed up:
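Serves as a background control readout. Transfected HepG2 exposed to compounds for 24 h, then reporter transcripts quantified by fluorescent RT-PCR and capillary electrophoresis. Both directions fitted against DMSO baseline.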

Test [15] deals with Hypoxia-inducible factor 1-alpha (Homo sapiens) (UniProt Q16665). As to the kind of experiment: ATG_HIF1a_CIS: Attagene CIS-FACTORIAL HepG2 Assay for human Hypoxia Inducible Factor 1 (HIF1A) (AID 2282951). The following applies: HepG2 Attagene cis-factorial HIF1a reporter transcription; actives raise or lower the signal. Summed up:
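RT-PCR/capillary electrophoresis fluorescence readout of reporter transcripts from endogenous-TF-driven cis elements in transfected HepG2 cells, 24 h exposure; activity fitted in both directions against DMSO controls.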

The target of test [16] is Heat shock factor protein 1 (Homo sapiens) (UniProt Q00613). As to the kind of experiment: ATG_HSE_CIS: Attagene CIS-FACTORIAL HepG2 Assay for human Heat Shock Transcription Factor 1 (HSE) (AID 2282953). The following applies: HepG2 HSE cis-reporter, Attagene RNA transcription; actives raise or lower the signal. The method, boiled down:
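Endogenous transcription factor activity in transiently transfected HepG2, read as reporter mRNA by RT-PCR with fluorescent capillary electrophoresis after 24 h. Gain or loss of signal fitted versus DMSO baseline.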

A short description of test [17]: ATG_MRE_CIS: Attagene CIS-FACTORIAL HepG2 Assay for human Metal Responsive Element (MRE) (AID 2282954). To be noted: HepG2 MRE cis-reporter transcription, Attagene multiplex; actives raise or lower the signal. Summed up: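 Multiplexed cis-reporter assay in human HepG2 liver cells, 24 h incubation with test chemical. Reporter transcripts measured by RT-PCR and capillary electrophoresis; values from bidirectional curve fitting versus DMSO.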

Test [18] is described as follows: ATG_GATA_CIS: Attagene CIS-FACTORIAL HepG2 Assay for human GATA Binding Protein (AID 2282944). The following applies: HepG2 GATA cis-element reporter, Attagene multiplex mRNA; actives raise or lower the signal. The method, boiled down:
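Reporter transcripts from a GATA cis-regulated unit, among multiplexed reporters in transfected HepG2 cells, were measured by RT-PCR with capillary electrophoresis after 24 h dosing. Induction or loss scored relative to DMSO.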

Test [19] in a line: ATG_GRE_CIS: Attagene CIS-FACTORIAL HepG2 Assay for human Glucocorticoid Response Elements (GRE) (AID 2282947). To be noted: HepG2 GRE cis-reporter, Attagene multiplex mRNA; actives raise or lower the signal. Summed up: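 Multiplexed cis-reporter mRNA induction, HepG2, 24 h post-dose. RT-PCR, FAM-labelled, HpaI-digested amplicons by CE. Bidirectional fit vs DMSO.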
The target of test [20] is Hepatocyte nuclear factor 6 (Homo sapiens) (UniProt Q9UBC0). The test can be described thus: ATG_HNF6_CIS: Attagene CIS-FACTORIAL HepG2 Assay for human Hepatocyte Nuclear Factor 6 (HNF6) (AID 2282952). To be noted: HepG2 Attagene cis-factorial HNF6 reporter transcription; actives raise or lower the signal. Summed up:
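Readout: fluorescent reporter-transcript fragments resolved by capillary electrophoresis after RT-PCR, reflecting endogenous factor activity in transfected HepG2. Exposure 24 h. Gain or loss of signal fitted bidirectionally against DMSO.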

Activity calls are given as the source filed them. Rule for the calls: active = hit-call score of the fitted dose curve at least 0.9, where 1 is the maximum; inactive = score below 0.9.

Heat shock factor protein 1 (Homo sapiens), sequence (Q00613 whole entry, looked up): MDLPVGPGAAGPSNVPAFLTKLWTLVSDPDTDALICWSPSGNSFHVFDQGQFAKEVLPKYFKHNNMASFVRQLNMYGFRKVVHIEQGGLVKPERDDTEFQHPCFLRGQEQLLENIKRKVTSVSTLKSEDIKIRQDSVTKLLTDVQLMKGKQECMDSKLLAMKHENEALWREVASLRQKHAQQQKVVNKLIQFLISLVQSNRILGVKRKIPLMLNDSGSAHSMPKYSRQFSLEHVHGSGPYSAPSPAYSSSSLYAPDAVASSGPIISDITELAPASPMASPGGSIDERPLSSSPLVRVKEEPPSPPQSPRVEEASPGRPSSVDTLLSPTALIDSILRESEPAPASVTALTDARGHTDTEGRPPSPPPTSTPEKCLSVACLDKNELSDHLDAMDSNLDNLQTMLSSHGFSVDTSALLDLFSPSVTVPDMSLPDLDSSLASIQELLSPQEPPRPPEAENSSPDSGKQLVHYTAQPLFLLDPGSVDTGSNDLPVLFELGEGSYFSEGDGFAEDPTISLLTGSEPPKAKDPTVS
Hypoxia-inducible factor 1-alpha (Homo sapiens), sequence (Q16665 whole entry, looked up): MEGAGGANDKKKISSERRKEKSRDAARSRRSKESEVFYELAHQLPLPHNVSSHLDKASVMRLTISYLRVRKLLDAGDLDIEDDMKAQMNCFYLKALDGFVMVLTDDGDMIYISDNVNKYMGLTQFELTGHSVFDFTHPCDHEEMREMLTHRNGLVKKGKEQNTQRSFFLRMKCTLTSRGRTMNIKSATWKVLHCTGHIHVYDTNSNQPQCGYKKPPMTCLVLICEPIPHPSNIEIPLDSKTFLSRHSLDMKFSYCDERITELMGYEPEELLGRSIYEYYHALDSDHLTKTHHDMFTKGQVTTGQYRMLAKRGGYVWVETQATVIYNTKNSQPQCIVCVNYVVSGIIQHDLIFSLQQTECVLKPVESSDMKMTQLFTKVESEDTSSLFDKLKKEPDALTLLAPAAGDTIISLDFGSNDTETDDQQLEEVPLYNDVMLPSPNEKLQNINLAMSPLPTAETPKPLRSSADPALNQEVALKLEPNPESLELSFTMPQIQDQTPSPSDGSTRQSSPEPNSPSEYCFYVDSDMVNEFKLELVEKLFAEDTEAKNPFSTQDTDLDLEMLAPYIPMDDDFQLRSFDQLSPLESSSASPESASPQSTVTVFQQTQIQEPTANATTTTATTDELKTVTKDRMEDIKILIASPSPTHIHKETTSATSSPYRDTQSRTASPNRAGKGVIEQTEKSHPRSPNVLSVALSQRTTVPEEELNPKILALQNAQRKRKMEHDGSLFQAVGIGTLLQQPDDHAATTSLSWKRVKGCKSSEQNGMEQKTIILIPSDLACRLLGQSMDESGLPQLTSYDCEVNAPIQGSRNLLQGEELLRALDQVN
Hepatocyte nuclear factor 6 (Homo sapiens), sequence (Q9UBC0 whole entry, looked up, the tested form may be a part): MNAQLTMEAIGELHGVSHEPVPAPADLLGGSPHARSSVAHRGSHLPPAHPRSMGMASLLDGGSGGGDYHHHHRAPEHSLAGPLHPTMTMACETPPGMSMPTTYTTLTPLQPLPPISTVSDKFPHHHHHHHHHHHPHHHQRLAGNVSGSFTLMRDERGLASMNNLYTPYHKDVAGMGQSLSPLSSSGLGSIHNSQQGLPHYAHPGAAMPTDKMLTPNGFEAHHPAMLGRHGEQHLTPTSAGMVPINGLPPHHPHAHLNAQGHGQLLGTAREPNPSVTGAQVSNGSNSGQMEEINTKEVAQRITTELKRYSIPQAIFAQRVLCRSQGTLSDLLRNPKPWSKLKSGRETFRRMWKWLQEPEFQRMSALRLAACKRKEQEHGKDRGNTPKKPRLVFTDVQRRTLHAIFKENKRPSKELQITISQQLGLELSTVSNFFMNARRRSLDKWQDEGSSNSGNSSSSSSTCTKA

For the molecule `NC(=O)N1C(=O)C(C(=O)c2cc(Cl)cs2)c2cc(F)c(Cl)cc21` (configuration not stated), the call in test [1], in test [2], in test [3], in test [4], in test [5] and in [6] was inactive. For the same molecule, the molecule was called inactive in test [7], in [8], in test [9], in test [10], in test [11] and in [12]. Also, the result in [13], in test [14] and in test [16] was inactive. For the same molecule, the AC50 in [15] is 6.79 µM (active); in [17], 14.9 µM (active).
As for `CCCCOCCO`, the result in test [1], in test [2], in test [3], in [4], in [5] and in test [7] was inactive. Also, the molecule was called inactive in test [8], in test [9], in [18], in test [10], in [11] and in test [12]. In addition, the molecule was classed as inactive in [13], in [14], in test [15], in test [16] and in test [17]. Moreover, the AC50 in test [6] was 134 µM (active).
For `Cc1ccc(S(=O)(=O)O)c(C)c1`, the molecule was classed as inactive in test [1], in test [2], in test [3], in test [4], in test [5] and in test [6]. Also, the call in [7], in [8], in test [9], in [10], in test [19] and in test [12] was inactive. The result in test [13], in [14], in test [15], in test [20], in test [16] and in [17] was inactive.
For the molecule `N#C[C@@H]1CC(F)(F)CN1C(=O)CNC1CC2CCC(C1)N2c1ncccn1` (some centres not stated), the molecule was called inactive in [1], in test [2], in test [3], in test [4], in test [5] and in [6]. In addition, the result in [7], in test [8], in test [9], in test [10], in test [11] and in test [19] was inactive. For the same molecule, the molecule was called inactive in test [12], in test [13], in [14], in [15], in [16] and in [17].
With `CCOC(=O)CC(O)(CC(=O)OCC)C(=O)OCC`, the molecule was classed as inactive in test [1], in test [2], in [3], in test [4], in test [5] and in [6]. Moreover, the molecule was classed as inactive in [7], in test [8], in test [9], in test [18], in test [10] and in [19]. For the same molecule, the outcome in [12], in test [13], in test [14], in [15], in test [16] and in [17] was inactive.
Take `CC(=O)NC1(c2cccc(F)c2)CCN(CC[C@@]2(c3ccc(Cl)c(Cl)c3)CN(c3ccccc3)C(=O)CO2)CC1`: the outcome in [1], in test [2], in test [3], in test [5], in test [8] and in [9] was inactive. The outcome in test [11], in test [12], in [13], in [14] and in test [20] was inactive. The AC50 is 28.5 µM (active) in test [4]; 33 µM (active) in test [6]; 51.9 µM (active) in [7]; 50.7 µM (active) in test [10]; 8.61 µM (active) in test [15]; 51.6 µM (active) in test [16]. Besides, in [17], the AC50 was 45.5 µM (active).

The record behind these values is PubChem BioAssay (EPA / NIEHS).
